Compound activity deposited in PubChem BioAssay by National Center for Advancing Translational Sciences (NCATS).
In the library only some 5.4% were active in any assay of this set; here they are far more common.
Six1-Eya2 inh: Six1/Eya2 interaction inhibition | AlphaScreen GST-Six1/His-Eya2 binding, biochemical; active compounds read low | 0.56% of 360,000 active | AID 651725 | activity change, % (test concentration not listed) | Q15475+O00167; in the data active = activity change below about -65%; inconclusive = mostly about -30% to -63%
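Six1/Eya2 binding was read as AlphaScreen signal after compounds were pinned into GST-Six1 plus His-tagged Eya2 (5X stock 250/500 nM) in pH 8.0 Tris/NaCl/TCEP buffer, beads added, then incubated 1 h, 37 C, dark.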
p53 reactivator: mutant p53 re-activation in reporter cells | H1299 p53-A138V BP100-luciferase reporter, luminescence, 24 h | Potency, µM (series often up to 92.2 µM), usual class: activators | 0.063% of 320,000 active; note: nearly all actives have a fitted effect of over 45% in size
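H1299 (p53-null), stable ts p53-A138V + BP100-Luc; 1000 cells/well, Opti-MEM/10% FBS; cpd 4 pt, 1:5; 24 h, 37 deg C, 5% CO2; detection reagent 10 min RT; luminescence.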
CtBP-E1A inh: CtBP/E1A binding inhibition; AlphaScreen GST-E1A/His-CtBP binding, 1536-well; active compounds read low; activity change, % (test concentration not listed); 0.49% of 340,000 active; AID 651724; in the data active = activity change below about -65%; inconclusive = mostly about -30% to -63%
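Steps: dispense buffer (Tris pH 8.0, NaCl 300 mM, TCEP 1 mM, BSA, Tween 20); add 5X protein mix (GST-E1A, His-CtBP, 125 nM each); pin 23 nL compound; 2 h at 37 °C, dark; add 5X beads (50 ug/mL); 1 h; read.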
VP16 counter: Gal4-VP16 reporter inhibition counter-screen | AID 2546 | Drosophila S2 Gal4-VP16 UAS-luciferase, luminescence, 20 h | Potency, µM (titrated, usually from 53.6 µM), hits mostly inhibitors | 3.5% of 310,000 active;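 note: Gal4-VP16 expression switched on by copper sulfate through the metallothionein promoter; nearly all actives have a fitted effect of over 50% in size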
RORgamma inh: blocks mouse ROR gamma transcriptional activity; Drosophila S2 Gal4-RORgamma UAS-luciferase reporter, 20 h; Potency, µM (highest dose often 53.6 µM), usual class: inhibitors; 5.4% of 310,000 active; AID 2551; note: nearly all actives have a fitted effect of over 60% in size
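Schneider cells (Drosophila), stable Gal4 DBD–ROR gamma + UAS-luc; 1 hr cmpd preincubation; Cu2+ induction 700 uM final; 20 hr ambient; luminescence.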
Large screens that a line does not name were inactive. Unless noted, calls come from the whole dose curve; as a rule, active = well fitted curve in the direction sought with a large enough effect; inconclusive = small, poorly fitted or top-dose-only effect, or another doubt; inactive = no such curve, though single readings can be large; an effect the other way counts as inactive or inconclusive.

COc1cc(SC)ccc1C(=O)Nc1ccon1	p53 reactivator inconclusive
O=C(Nc1cc(Cl)ccc1Cl)c1ccco1	none (no result: p53 reactivator)
Nc1ccc(Br)c2c1C(=O)c1ccccc1C2=O	Six1-Eya2 inh inconclusive, CtBP-E1A inh -75, RORgamma inh inconclusive
Cc1ccc(Sc2nc3ccc(C)cn3c(=O)c2/C=N/O)cc1	none
Cc1cnc(CNc2nc(-c3ccc(N(C)C)cc3)nc3ccccc23)cn1	VP16 counter 11µM, RORgamma inh inconclusive (no result: Six1-Eya2 inh, p53 reactivator, CtBP-E1A inh)
Cc1cc(C(=O)N/N=C/c2cc(N=Nc3ccccc3)ccc2O)n[nH]1	Six1-Eya2 inh -90, p53 reactivator 13µM, VP16 counter 11µM, RORgamma inh 10µM
COc1ccc(OC)c(NC(=O)c2cc(-c3ccc(C)cc3O)n[nH]2)c1	none
COc1cc(/C=C2\SC(=Nc3ccc(Cl)c(C(=O)O)c3)NC2=O)c(Br)c(Br)c1O	Six1-Eya2 inh inconclusive, CtBP-E1A inh inconclusive
Oc1c(Cl)cc(Cl)cc1C=Nc1cc(C(F)(F)F)ccc1N1CCc2ccccc2C1	p53 reactivator inconclusive, VP16 counter inconclusive, RORgamma inh inconclusive (no result: CtBP-E1A inh)
Cc1ccc2c(Cl)c(C(=O)Nc3cc(C)on3)sc2c1	VP16 counter inconclusive
CO[C@@H]1COC(=O)[C@H](C)NC(=O)C/C=C\[C@@H](C)[C@H](OC)COC(=O)[C@H](C)NC(=O)C/C=C\[C@H]1C	none (no result: Six1-Eya2 inh, p53 reactivator, CtBP-E1A inh)
O=C(NC1CCCCC1)c1nc(-c2c(F)cccc2F)oc1-c1ccccc1	none (no result: p53 reactivator, VP16 counter, RORgamma inh)
COc1cc(C(=O)NCc2nnc(SCC(=O)Nc3cc(C)on3)o2)cc(OC)c1OC	none
O=C(O)c1ccc(NNC(=S)Nc2cc(C(F)(F)F)ccc2Cl)cc1	p53 reactivator inconclusive, VP16 counter inconclusive, RORgamma inh 3.2µM
NC(=S)N/N=C1\CC(n2nnnc2-c2ccccc2)C2COC1O2 (stereo unspecified)	VP16 counter inconclusive, RORgamma inh inconclusive
Fc1ccc(NC(=S)NNc2ncc(C(F)(F)F)cc2Cl)c(F)c1	VP16 counter inconclusive, RORgamma inh 5µM
COC(=O)C(Sc1ccc(Cl)cc1)C1SC(=S)N(Cc2ccccc2)C1=O (stereo unspecified)	none (no result: p53 reactivator, VP16 counter, RORgamma inh)
CCn1c(SCC(=O)Nc2ccc(F)cc2)nnc1-c1cnccn1	none
CCOc1ccccc1NC(=O)c1c(NC(=O)CNCc2ccco2)sc2c1CCC2	VP16 counter 5.6µM, RORgamma inh inconclusive (no result: Six1-Eya2 inh, CtBP-E1A inh)
COc1cc(OC)cc(-c2nc3ccccc3c(=O)n2OC(=O)c2ccc(Br)cc2)c1	VP16 counter 11µM, RORgamma inh 10µM
Cc1ccc2[nH]c3c(N4CCN(Cc5ccccc5)CC4)ncnc3c2c1	VP16 counter 3.55µM, RORgamma inh inconclusive
CN(CC(=O)Nc1ccc(Cl)cc1)CC(=O)Nc1sc2c(c1C(N)=O)CCC2	none (no result: p53 reactivator, VP16 counter, RORgamma inh)
CCOC(=O)c1ccc(NC(=S)N2CCSC2c2ccc(OC)cc2)cc1 (stereo unspecified)	VP16 counter inconclusive, RORgamma inh inconclusive
CCOc1ccc(Nc2cc3n(c(=O)n2)CCc2cc(OC)c(OC)cc2-3)cc1	Six1-Eya2 inh -84
COC(=O)Cc1ccc(NC(=S)NC(C)(C)C)cc1	RORgamma inh inconclusive
CC(C)C1S/C(=N/N=C/c2cccs2)NC1=O (stereo unspecified)	VP16 counter 0.89µM, RORgamma inh 0.32µM
Cc1cc([N+](=O)[O-])cc(/C=N\NC(=O)C2COc3ccccc3O2)c1O (stereo unspecified)	Six1-Eya2 inh -87, CtBP-E1A inh -72, VP16 counter 4.5µM, RORgamma inh 2.2µM
O=C(c1noc2c1CCCC2)N1CCC(CO)(Cc2ccccc2Cl)CC1	none
O=C(NC(=S)N1CCCCCC1)c1ccc(Cl)cc1Cl	VP16 counter 1µM, RORgamma inh 0.35µM
Cc1ccc(NC(=S)N2CCN(S(=O)(=O)c3ccccc3)CC2)cc1	RORgamma inh inconclusive
CCCCC/C=C\C/C=C\C/C=C\C/C=C\CCCCCC(=O)NCCc1ccc(O)c(O)c1	none (no result: Six1-Eya2 inh, p53 reactivator, CtBP-E1A inh)
COc1cccc(/C=N/NC(=O)NC2CCCCC2)c1O	VP16 counter 8.9µM, RORgamma inh 6.3µM
C=CCn1c(NS(=O)(=O)c2ccccc2)c(S(=O)(=O)c2ccc(C)cc2)c2nc3ccccc3nc21	VP16 counter 25.1µM, RORgamma inh 15.8µM
CCn1c(/C(C#N)=N/O)nc2ccccc21	VP16 counter inconclusive, RORgamma inh 8.9µM
CC(C)(C)NNC(=S)Nc1cccc(F)c1	VP16 counter 3.5µM, RORgamma inh 0.63µM
Cc1ccc(/C=N/NC(=O)c2cc(C)oc2C)cc1	VP16 counter inconclusive
CCOC(=O)c1cn[nH]c1NC(=S)Nc1ccc(Cl)cc1	VP16 counter inconclusive, RORgamma inh 2.8µM
COc1cccc(/C=N/Nc2nccnc2Cl)c1O	Six1-Eya2 inh -79, CtBP-E1A inh -93, VP16 counter 7.1µM, RORgamma inh 3.2µM
C=CCn1c(CSCc2ccc(F)cc2)n[nH]c1=S	VP16 counter 3.5µM, RORgamma inh 3.2µM (no result: CtBP-E1A inh)
COc1ccc(C(=O)NNC(=O)C(=O)/C=C(\O)c2ccc(C)cc2)cc1	VP16 counter inconclusive, RORgamma inh 13µM
Cc1onc(-c2ccccc2)c1C(=O)OCC(=O)c1ccc[nH]1	none (no result: p53 reactivator, VP16 counter, RORgamma inh)
Cc1cccc2nc(-c3cccnc3)c(Nc3ccccc3)n12	none
O=C1C(=Cc2ccco2)CCCC1=Cc1ccco1	none (no result: p53 reactivator, VP16 counter, RORgamma inh)
Cc1ccccc1Nc1c(-c2ccccn2)nc2ccccn12	Six1-Eya2 inh -91, p53 reactivator inconclusive (no result: CtBP-E1A inh)
COc1cccc(C(=O)NCCCNC(=O)c2cccc(OC)c2)c1	none
Cc1cc(NC(=O)CSc2nnc(-c3ccco3)o2)no1	Six1-Eya2 inh -74, CtBP-E1A inh -90 (no result: p53 reactivator)
COc1ccc(C(=O)CC(=O)C(=O)Nc2cc(C)ccc2C)cc1	VP16 counter 10µM, RORgamma inh 7.1µM
c1csc(-c2nc3ccccn3c2NC2CCCCC2)c1	RORgamma inh 10µM
COc1ccc(/C=N/NC(=O)CC(=O)NCCc2ccccc2)cc1OC	none
Cc1ccc(/C=N/N=C2/NC(=O)C(CC(=O)Nc3ccc(Cl)cc3)S2)o1 (stereo unspecified)	VP16 counter inconclusive, RORgamma inh 11µM
Fc1cccc(NC(=S)NCc2ccc(Cl)cc2)c1	VP16 counter 18µM, RORgamma inh 6.3µM
CCOC(=O)Cc1csc(NC(=O)CCSc2ccccc2)n1	none
C#CCSc1cc(C(F)(F)F)nc(-c2ccccn2)n1	RORgamma inh 10µM
COC(=O)C(CC(=O)c1ccc(Cl)cc1)c1ccc(C(C)C)cc1 (stereo unspecified)	none
